Compound activity (PubChem BioAssay)
Rows were chosen to be rich in hits. Some 1.3% of all compounds tested hit in one or more screens of this group.
Keap1 Nrf2 FP: Keap1-Nrf2 protein-protein interaction inhibitors, primary screen, biochemical, fluorescence polarization, single point; Kelch-like ECH-associated protein 1 (Homo sapiens), Q14145; 0.15% of 340,000 active; inhibition, % at 9.4 µM; Keap1 Kelch-Nrf2 peptide fluorescence polarization, 1536-well; in the data active = inhibition above about 12%;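 also: human Keap1 Kelch domain with fluorescein labeled Nrf2 9mer peptide probe; higher means more block of Keap1 binding to Nrf2 peptide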
CRFBP-R2 agonist: agonists of CRF-BP/CRF-R2 complex, primary screen, cell-based, HEK293, calcium dye fluorescence, uHTS | CRF-binding protein / CRF receptor 2 complex (human) | calcium dye fluorescence (FLIPR); percent of saturating CRF peptide response | activation, % at 13.2 µM | 0.46% of 350,000 active;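 active = activation of at least 50%, plus an integration ratio under a set limit after plate pattern correction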
Cardiac RTF inh: cardiac RTF calcium sensitivity inhibitors, primary screen, biochemical, IANBD-TnC fluorescence, EC70 calcium | IANBD-labeled cardiac RTF, Ca2+ fluorescence | inhibition, % at 7.15 µM | 0.12% of 340,000 active;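 active = inhibition above the mean inhibition of all tested compounds plus 3 SD, cut at about 17% in these data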;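 also: assay run at fixed EC70 calcium of 1.6 mM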
LANA DNA inh: inhibitors of KSHV C-LANA binding to DNA, primary screen, biochemical, fluorescence polarization, FAM-LBS DNA, MBP-C-LANA, single point | AID 504423, 2011 | inhibition, % at 9 µM | Kaposi's sarcoma herpesvirus LANA C-terminal domain (residues 932-1162) DNA binding | 0.078% of 340,000 active;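 active = highest replicate inhibition at or above 60% at 9 µM, even if other replicates fall short; inactive = all replicates below 60% inhibition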
CRFR2-BP antag: antagonists of CRF-BP/CRF-R2 complex, primary screen, cell-based, HEK293, calcium dye fluorescence, uHTS. 0.59% of 350,000 active. CRF-induced calcium fluorescence. inhibition, % at 11.8 µM;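 active = inhibition of the ligand-induced calcium signal above about 50% at the single tested concentration, limit read from the data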
RTF Ca sens act: cardiac RTF calcium sensitivity activators, primary screen, biochemical, IANBD-TnC fluorescence, EC20 calcium; IANBD-labeled TnC RTF fluorescence at EC20 calcium; 0% EC20 calcium, 100% full calcium; activation, % at 7.2 µM; 0.24% of 340,000 active; AID 493008, 2010;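 active = activation above the mean over all tested compounds plus 3 SD, cut at about 30% in these data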;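 also: rise in fluorescence read as greater calcium sensitivity of cardiac thin filaments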
Keap1 TSA: Keap1 Kelch domain binders by thermal stabilisation, dose response, biophysical, thermal shift, RT-PCR instrument, cherry-pick; shares compounds with Keap1 Nrf2 FP; delta Tm; hits give high values; max delta Tm, degrees C; 8% of 400 active; AID 651823, 2012; in the data active = max delta Tm above about 0.48 degrees C
Dye-only ctr: Sypro Orange dye melt without protein, dose response, artefact control for Keap1-Nrf2 interaction inhibitor project, biochemical, thermal shift counterscreen, cherry-pick | Sypro Orange dye-only thermal melt, no protein, delta Tm; top dose 26 µM | 140 tested, under 10 active | delta Tm, degrees C (no concentration beside the values) | shares compounds with Keap1 Nrf2 FP | AID 651858, 2012;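 active = at highest dose tested, delta Tm positive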
Each line names hits and unclear results; the compound was inactive in the other large screens (follow-up assays come after a bar, where shown).

COc1cccc(/C=C/C(=O)OCC(=O)NC(=O)NC2CCCC2)c1	Keap1 Nrf2 FP 36 | Keap1 TSA inactive | Dye-only ctr inactive
COc1ccc(-c2csc(Nc3cc(C)ccn3)n2)cc1C	none
CC(C)N(CCn1c(SCC(=O)N2CC(=O)Nc3ccccc32)nc2ccccc2c1=O)C(C)C	none
Nc1nc(SCC(=O)Nc2cc(C(F)(F)F)ccc2N2CCOCC2)n[nH]1	Keap1 Nrf2 FP 14 | Keap1 TSA inactive | Dye-only ctr inactive
Cc1ccc(-c2nc3sc(C#N)c(N)n3c(=O)c2C#N)cc1	Keap1 Nrf2 FP 14 | Keap1 TSA inactive
COc1ccc(N2CCN(CC(=O)Nc3ccccc3C(=O)NCc3ccccc3)CC2)cc1	none
CC1(C)CC(=O)C2=C(C1)OC(N)=C(C#N)[C@@H]2c1ccccc1[N+](=O)[O-]	Keap1 Nrf2 FP 39, RTF Ca sens act 41 | Keap1 TSA inactive | Dye-only ctr inactive
COc1ccc(-c2nc3c4ccccc4ccn3c2CN2CCCCC2)cc1	none
O=C(COc1cccc(Cl)c1)NNC(=S)Nc1ccccc1	none
CCCCNC(=O)CSc1nnc(Cc2ccccc2)n1CC1CCCO1 (centres undefined)	none
Cc1ccc(S(=O)(=O)NCC(=O)OCC(=O)Nc2ccc3c(c2)OCCO3)cc1	Keap1 Nrf2 FP 32 | Keap1 TSA inactive | Dye-only ctr inactive
Cc1ccc(C2=CC(c3cccs3)n3nnnc3N2)cc1 (centres undefined)	Keap1 Nrf2 FP 35 | Keap1 TSA inactive | Dye-only ctr inactive
Oc1cc(NCCN2CCOCC2)cc2cccnc12	Keap1 Nrf2 FP 18 | Keap1 TSA inactive
O=C1N=C(N2CCOCC2)S/C1=C/c1ccc(-c2ccccc2Cl)o1	none
N#C/C(=C/c1ccc(-c2ccc(S(=O)(=O)N3CCOCC3)cc2)o1)C(=O)NC1CC1	none
CCOC(=O)c1ccc(S(=O)(=O)Nc2cc(S(=O)(=O)N3CCOCC3)ccc2O)cc1	none
C#CCOCCOCCOCCNc1nc(N2CCN(C(=O)CCCCCCCCCCNC(=O)[C@@H](CCC(=O)O)n3cc(CCCCCN)nn3)CC2)nc(N2CCN(C(=O)CCCCCCCCCCNC(=O)[C@H]([C@@H](C)CC)n3cc(CCCCCN)nn3)CC2)n1	none
O=C(c1c(O)c2ccccc2oc1=O)C1CCCCC1	none
O=C(O)c1ccccc1C1=Nc2ccc(O)cc2Oc2cc(O)ccc21	Keap1 Nrf2 FP 70, CRFBP-R2 agonist 107, LANA DNA inh 111, RTF Ca sens act 117 | Keap1 TSA inactive | Dye-only ctr inactive
O=C(CCN1C(=O)/C(=C/c2ccco2)SC1=S)Nc1ccc(O)cc1C(=O)O	Keap1 Nrf2 FP 13, LANA DNA inh 63 | Keap1 TSA inactive
O=S(=O)(Cc1ccccc1)/C1=C(\N2CCOCC2)CCCCCC1	none
CCN1CCN(c2nc3ccccc3nc2C(C#N)S(=O)(=O)c2ccc(C)cc2)CC1 (centres undefined)	none
CCN(CC)c1ccc(C=C2C(=O)OC3(CCCCC3)OC2=O)cc1	none
COc1ccc2nc3ccccc3[n+]([O-])c2c1	Keap1 Nrf2 FP 39, CRFBP-R2 agonist 58 | Keap1 TSA inactive
CC(=O)c1ccc(OCC(=O)NC2CCCN(Cc3ccccc3F)C2)cc1 (centres undefined)	none
COc1ccc(/C=C2\SC(=S)N(CC3CCCO3)C2=O)cc1 (centres undefined)	none
